# The supplement of paper PMC3334620
# In all, about 33,000 sequences were measured (“E-score (-0.5 to 0.5)”: median about -0.032, highest 2% from about 0.36 on). Shown is part of a subset that was picked to be rich in the highest values.
# Target: T1, Sko1 (UniProt Q02100)
# T1 sequence: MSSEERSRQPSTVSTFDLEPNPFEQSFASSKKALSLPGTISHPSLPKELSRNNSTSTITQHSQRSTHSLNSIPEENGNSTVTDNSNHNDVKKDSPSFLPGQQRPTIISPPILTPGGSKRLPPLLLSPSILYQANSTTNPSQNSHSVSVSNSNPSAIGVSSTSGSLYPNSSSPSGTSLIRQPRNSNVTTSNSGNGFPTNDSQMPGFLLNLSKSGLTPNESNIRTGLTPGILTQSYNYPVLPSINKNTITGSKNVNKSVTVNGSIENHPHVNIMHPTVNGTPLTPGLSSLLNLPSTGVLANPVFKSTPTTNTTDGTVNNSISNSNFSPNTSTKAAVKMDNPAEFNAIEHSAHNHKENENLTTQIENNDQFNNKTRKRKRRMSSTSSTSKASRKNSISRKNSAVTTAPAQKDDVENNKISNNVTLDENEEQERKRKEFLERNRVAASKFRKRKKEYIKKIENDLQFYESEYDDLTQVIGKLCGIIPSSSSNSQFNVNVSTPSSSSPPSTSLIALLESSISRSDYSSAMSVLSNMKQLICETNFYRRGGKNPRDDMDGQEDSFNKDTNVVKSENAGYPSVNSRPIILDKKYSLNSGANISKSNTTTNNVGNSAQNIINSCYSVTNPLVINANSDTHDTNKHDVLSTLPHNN
# Assay: PBM E-score (8-mer binding enrichment) (E-score (-0.5 to 0.5)); higher = stronger / more preferred TF binding
# Conditions: protein concentration: 200 nM; construct: GST-full length
# Outline: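 Masliner-normalised scans of fluorescent anti-GST signal were the basis for scoring. That signal came from GST-tagged yeast transcription factors applied at about 100-200 nM to double-stranded universal all-10-mer Agilent arrays on fresh or once-stripped slides. Each ungapped eight-base word, pooled with its reverse complement, received an E-score from the Universal PBM Analysis Suite.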
row,Sequence,PBM E-score
1,CTTCAGCA,-0.0157
2,ACAATACA,0.0868
3,AGCTGTGG,-0.296
4,AACGTCAT,0.493
5,TCAAGTGA,0.087
6,ACGTCAGT,0.469
7,TAGGGGGA,-0.251
8,AAGATGAC,0.337
9,ATGTAATG,0.321
10,GAAAAGGA,-0.0667
11,TACGTCGA,0.422
12,ATTGACGC,0.319
13,GATTACTA,0.204
14,GACACGTA,0.44
15,AACGTCCA,0.245
16,ACGTCGCC,0.327
17,ATGGCGTG,0.336
18,CGTCACCC,0.409
19,AAATTACC,0.0333
20,CTTCTCTA,-0.284
21,AAAGATGG,-0.0167
22,GTGCTTCA,0.0642
23,CACGTGCA,0.329
24,ACATCTCT,0.0591
25,CGTATGTA,0.367

row,Sequence,PBM E-score
1,GTTTAAGA,-0.0752
2,GCTGGAAC,-0.188
3,CATCATCA,0.361
4,GTCTGGGA,-0.133
5,CGTAAGAC,0.4
6,CACCTTCG,-0.136
7,CATCCTAA,0.173
8,CCACATCA,0.175
9,ACTTTTGC,0.185
10,ACTGCGTA,0.343
11,AAACGTAG,0.393
12,CTCGTAAG,0.243
13,ATATTACG,0.465
14,ACGTGTAA,0.386
15,ACGTTTTC,0.396
16,ATGTCCAA,0.0296
17,CCGTCAAG,-0.0482
18,CATATGAG,-0.0409
19,AAGACCCC,-0.274
20,CTACGCAG,0.274
21,AATACTTA,0.178
22,GCATCAGA,0.113
23,AACGTAAT,0.48
24,CTAACTTC,0.0478
25,ACGTAGGG,0.425

row,Sequence,PBM E-score
1,GTGTCCAA,0.142
2,ATTACTCG,0.204
3,CGTTACGA,0.349
4,ATCTTGCC,-0.0574
5,CTAATCTA,0.0405
6,ATGCAGGC,-0.024
7,ACGTGTGC,0.388
8,CGTTATGA,0.267
9,CTCTTTCA,-0.0826
10,GCCACGTA,0.421
11,CCGTCACA,0.163
12,CCGTGTCA,-0.186
13,TATGACAA,0.21
14,AACCGTTG,-0.00171
15,GTCGAACA,-0.00814
16,CGTCGTTA,0.153
17,CCGCTTCC,-0.273
18,ATTCACTG,0.0188
19,ATACTTAG,-0.0209
20,AAGCACGA,0.0735
21,CAAAAATC,0.131
22,GTTGCGTA,0.422
23,GTACGGCA,0.0279
24,CAGAAGAA,0.0487
25,ATTCGCTG,0.0204

row,Sequence,PBM E-score
1,AAGTAGCT,0.0695
2,AGACAGCC,-0.219
3,ACGTAGTG,0.452
4,TAATATTA,0.362
5,CGTCTAAG,0.0318
6,GTTTTCTA,0.201
7,ACGCAAGG,0.316
8,ACTCGTAA,0.345
9,CTGCAATC,-0.0429
10,CCGCAACG,0.0186
11,ACGTATCG,0.452
12,AACCGCTT,-0.113
13,CCGTGTCG,-0.319
14,AAGGTAAG,-0.00253
15,CACACCCC,-0.208
16,AATCAGGT,0.113
17,GATCATAC,0.14
18,AACGTGAT,0.333
19,CAGGGTCG,-0.241
20,CGAGTGGA,-0.154
21,ACCAGAGT,-0.256
22,CAGTCATC,-0.204
23,ATTCGTAA,0.433
24,CGTGCAAG,0.0462
25,ATGCGTCC,-0.124

row,Sequence,PBM E-score
1,CGTCAACA,0.323
2,CAGGTATG,-0.00478
3,ATGTCGTA,0.424
4,ACGTAAGA,0.476
5,GAGCCCTC,-0.351
6,GCAGTCAA,-0.262
7,AATACCGG,0.00982
8,AACGTCTG,0.239
9,GGGACAAA,-0.0851
10,AAATGACG,0.481
11,GACGTCTA,0.358
12,ACGGCCCA,-0.317
13,AATGATGA,0.328
14,CTTGCGGA,-0.261
15,ATTTCGAA,0.247
16,ATTATGTC,0.336
17,ATATGACA,0.243
18,AAACACGA,0.163
19,GAGTAAGA,0.0882
20,AGACTACG,0.136
21,TCACGTGA,0.336
22,GTGTTCTA,0.0982
23,ACGTCTAC,0.368
24,ACGTCCAT,0.39
25,CGATTACA,0.106

row,Sequence,PBM E-score
1,AGTATACA,0.0979
2,AATGAGGT,0.324
3,CGCCGTGC,-0.189
4,ACGTCACC,0.489
5,TACTAGAA,0.124
6,ATTGACGG,0.0348
7,CCACCGAA,-0.00284
8,CCTACGAA,0.0841
9,AGCCAATG,-0.049
10,ACGTGGTA,0.391
11,CATTACAC,0.198
12,CGACGTGA,0.344
13,ATTGTTGC,0.236
14,CTGGCAAC,-0.23
15,ACACGTGT,0.407
16,ATACGCAA,0.447
17,AAATGACA,0.272
18,AAAGACGT,0.448
19,AGTCATGC,-0.0777
20,AGAGCTGG,-0.228
21,AGCGCGAA,0.13
22,AACGTATG,0.431
23,GTAATTTA,0.366
24,ACCTAACA,0.056
25,CTGCGTTA,0.0283

row,Sequence,PBM E-score
1,AGGTTGCA,0.0863
2,ACGTACCT,0.377
3,CTAGTTAC,0.099
4,ACCGACGC,0.0727
5,GGTACGCA,0.268
6,GCGGTCTA,0.0211
7,AATGCCCA,-0.173
8,AGCGAACC,0.0124
9,TCATAGAA,0.219
10,CTCAGTTA,-0.0515
11,GCCACGGA,-0.215
12,CACCTGGC,-0.0659
13,ACATTACG,0.425
14,AACCTACC,-0.193
15,TCGCGTCA,0.408
16,AGCTTTGG,-0.172
17,TATGACGA,0.475
18,GACCTAGA,0.0106
19,CCTACGCA,0.361
20,GCTTACGA,0.238
21,ACAGAGCA,-0.0386
22,GGCGCCAA,-0.179
23,GACCACAA,-0.165
